About 79,000 compounds went through this panel and 15% of them were active in at least one assay; those are over-represented in the sample as a whole. A number with no mark means an inactive call. Active and inactive are the calls of the source. No stated cut-off is given here; in the data, active means growth inhibition above about 70%; inactive means the rest.
Assays:
[1] = NCI Yeast Anticancer Drug Screen. Data for the rad50 strain (AID 155);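 further: 0% = growth of vehicle-only cultures of the same strain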; settings: S. cerevisiae rad50 strain growth inhibition, active compounds read high
Summary of the method: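 Cells are treated with compound, grown, and their growth is then scored against vehicle-only cultures of the same repair-deficient yeast strain.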

[2] = NCI Yeast Anticancer Drug Screen. Data for the mec2-1 strain (AID 157); settings: S. cerevisiae mec2-1 strain, active compounds read high
Summary of the method: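 Yeast mec2-1 mutant treated with compound. Readout: growth inhibition vs vehicle controls.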

[3] = NCI Yeast Anticancer Drug Screen. Data for the sgs1 mgt1 strain (AID 161);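 further: 0% = growth of cultures given vehicle only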; settings: S. cerevisiae sgs1 mgt1 strain, active compounds read high
Summary of the method: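 Genetically altered yeast, compound exposure, growth inhibition relative to vehicle.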

[4] = NCI Yeast Anticancer Drug Screen. Data for the cln2 rad14 strain (AID 165);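 further: 0% = growth equal to vehicle treated cultures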; settings: S. cerevisiae cln2 rad14 strain, active compounds read high
Summary of the method: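 cln2 rad14 yeast strain; compound exposure; growth inhibition read vs vehicle controls.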

[5] = NCI Yeast Anticancer Drug Screen. Data for the bub3 strain (AID 167); settings: S. cerevisiae bub3 mutant strain, active compounds read high
Summary of the method: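 Part of a panel of yeast mutants defective in DNA damage repair or cell cycle regulation. Each strain is grown with compound, and inhibition is calculated relative to solvent-treated cultures.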

[6] = NCI Yeast Anticancer Drug Screen. Data for the mlh1 rad18 strain (AID 175); settings: S. cerevisiae mlh1 rad18 strain growth inhibition, active compounds read high
Summary of the method: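 Yeast w/ defined DNA-repair lesions; compound exposure; growth vs vehicle controls → % inhibition.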

[7] = at 5.0 µM (retest, dose inferred, filed as 0.5)
[8] = at 50.0 µM (retest, dose inferred, filed as 5.0)

| Structure (SMILES) | growth inhibition [1, 7] | growth inhibition [1, 8] | growth inhibition ([1]; at 50.0 µM) | growth inhibition [2, 7] | growth inhibition [2, 8] | growth inhibition ([2]; at 50.0 µM) | growth inhibition [3, 7] | growth inhibition [3, 8] | growth inhibition ([3]; at 50.0 µM) | growth inhibition [4, 7] | growth inhibition [4, 8] | growth inhibition ([4]; at 50.0 µM) | growth inhibition [5, 7] | growth inhibition [5, 8] | growth inhibition ([5]; at 50.0 µM) | growth inhibition [6, 7] | growth inhibition [6, 8] | growth inhibition ([6]; at 50.0 µM) |
| --- | --- | --- | --- | --- | --- | --- | --- | --- | --- | --- | --- | --- | --- | --- | --- | --- | --- | --- |
| CC(C)c1ccc2c(c1)CC[C@H]1[C@](C)(C(=O)O)CCC[C@]21C | -1% | 96% (active) | 91.6% (active) | 2% | 96% (active) | 93% (active) | 10% | 96% (active) | 91.8% (active) | -11% | 96% (active) | 91.3% (active) | -2% | 95% (active) | 90.8% (active) | 9% | 95% (active) | 91.1% (active) |
| O=S(=O)(OI(OI(OS(=O)(=O)C(F)(F)F)c1ccccc1)c1ccccc1)C(F)(F)F | 58% | 97% (active) | 89.2% (active) | 48% | 98% (active) | 91.5% (active) | 44% | 98% (active) | 91.7% (active) | 27% | 92% (active) | 91.1% (active) | 65% | 98% (active) | 91% (active) | 75% (active) | 97% (active) | 89.2% (active) |
| C#CC(CC(C)CC(C)(C)C)NC (stereo not given) | 2% | 91% (active) | 97.2% (active) | 2% | 58% | 85.5% (active) | 0% | 97% (active) | 96.8% (active) | 7% | 53% | 76% (active) | 2% | 86% (active) | 92.3% (active) | 1% | 73% (active) | 96% (active) |
| CCNc1ccccc1C | 3% | 91% (active) | 98.7% (active) | -1% | 88% (active) | 98.2% (active) | -2% | 86% (active) | 97% (active) | 2% | 97% (active) | 96.4% (active) | 7% | 82% (active) | 97.7% (active) | 3% | 97% (active) | 98.3% (active) |
| COc1cccc(/C=C2\CCC(CN(C)C)C2=O)c1 (stereo not given) | 27% | 95% (active) | 93.5% (active) | 21% | 99% (active) | 93.8% (active) | 39% | 99% (active) | 93.3% (active) | 28% | 98% (active) | 91.6% (active) | 48% | 99% (active) | 92.5% (active) | 35% | 99% (active) | 91.7% (active) |
| Oc1cccnc1CN1CCCCC1 | -5% | 19% | -11.7% | 6% | 22% | -3.1% | 7% | 8% | -28.5% | 14% | 14% | 85.7% (active) | -21% | 7% | -10.8% | 19% | 46% | -21.1% |
| CC1(C)CC(=N/O)/C(=N/O)C(=N\NC(N)=S)/C1 | 7% | 54% | 69.9% | -2% | 35% | 49.1% | 1% | 63% | 76.9% (active) | -12% | 28% | 30.2% | -1% | 47% | 64.9% | -3% | 62% | 73.5% (active) |
| CC1C(=O)C(Br)CC2C1(C)CCC1C2(C)CCC2(C)C3CC(C)(C)CCC3(C)CCC12C (stereo not given) | 6% | -1% | 25.7% | 5% | 3% | 6.25% | 8% | -13% | 4.2% | 7% | 6% | 64.5% | 6% | 5% | 85% (active) | -2% | 0% | 0.3% |
| CC(C)n1nnc2c3ccccc3c3ccccc3c21 | 3% | 11% | -7.5% | 5% | -1% | 4.1% | -2% | 6% | 11.8% | 15% | 19% | -1.25% | 14% | 12% | 5.9% | -10% | 15% | 0% |
| O=C1CC(c2ccccc2Cl)C(c2ccccc2Cl)C1 (stereo not given) | -2% | 97% (active) | 97.5% (active) | -6% | 98% (active) | 96% (active) | -7% | 96% (active) | 96.7% (active) | -2% | 97% (active) | 95.5% (active) | 0% | 97% (active) | 97.2% (active) | -2% | 96% (active) | 97.2% (active) |
| Cc1ncc(CO)c(C=NCCCCCCN=Cc2c(CO)cnc(C)c2[O-])c1[O-].[Cu+2] | -2% | -1% | 3.9% | -3% | 1% | -20.4% | -4% | -5% | -5.85% | -5% | -1% | 81.2% (active) | -3% | -1% | 25.9% | -2% | 0% | 25.4% |
| CCCCCCCCCCCCCCCCCc1nnc(N)o1 | 1% | 24% | -11.8% | 7% | 33% | -0.5% | 18% | 51% | 19% | 1% | 36% | 45.6% | 6% | 40% | 11.2% | 6% | 25% | -3.6% |
| CC1CCC2(NC1)OC1CC3[C@@H]4CC=C5C=CCC[C@]5(C)C4CC[C@]3(C)C1C2C (stereo not given in full) | -16% | 97% (active) | 90.8% (active) | 4% | 99% (active) | 93.1% (active) | -4% | 98% (active) | 91.6% (active) | 6% | 97% (active) | 90.9% (active) | -33% | 98% (active) | 90.8% (active) | -10% | 97% (active) | 89.1% (active) |
| CC(=O)c1c2c(cc3c1CC1(Cc4ccccc4C1=O)C3)CCC2 (stereo not given) | -4% | 79% (active) | 36.7% | -27% | 88% (active) | 42.8% | -36% | 87% (active) | 60% | 27% | 29% | 46.4% | -4% | 89% (active) | 63.8% | -11% | 73% (active) | 61.5% |
| CCN(CC)Cc1ccc(Nc2cc(C)nc(/N=C(\N)Nc3ccc(Cl)c(Cl)c3)n2)cc1 | 66% | 97% (active) | 97.3% (active) | 55% | 98% (active) | 95.3% (active) | 59% | 98% (active) | 98.1% (active) | 11% | 97% (active) | 82.5% (active) | 7% | 98% (active) | 94.2% (active) | 55% | 98% (active) | 97.3% (active) |
| CC(=O)OC(c1ccc(Cl)cc1)c1ccc(Cl)cc1 | -43% | 1% | 16.5% | -11% | -8% | -2% | -7% | 20% | 18.8% | -17% | 4% | 8.85% | 2% | 0% | 0.2% | -22% | 16% | 18.9% |
| Cc1cc(=Nc2ccc3c(c2)c(N)cc(C)[n+]3C)nc(N)n1C | 84% (active) | 88% (active) | 97.1% (active) | 78% (active) | 95% (active) | 92.5% (active) | 78% (active) | 61% | 95.2% (active) | 83% (active) | 85% (active) | 91.9% (active) | 75% (active) | 87% (active) | 89.1% (active) | 83% (active) | 90% (active) | 97.5% (active) |
| CCCCN(C)N=Nc1c(C(N)=O)n[nH]c1C(C)C | 14% | 84% (active) | 79.7% (active) | -8% | 21% | 24.4% | -4% | 52% | 29.4% | -3% | -5% | 1.15% | -4% | -10% | -24.2% | 29% | 80% (active) | 57.6% |
| Fc1ccc(CN2COc3c(ccc4cccnc34)C2)cc1 | -5% | 32% | 59.4% | -2% | 17% | 27.1% | 2% | 34% | 62.4% | 3% | 70% (active) | 41.2% | -5% | 50% | 77% (active) | -1% | 57% | 9.45% |
| O=C1C2Nc3ccccc3SC2C(=O)N1c1ccccc1C(F)(F)F (stereo not given) | 3% | 35% | 73.8% (active) | 3% | 11% | 12.5% | 16% | 24% | 47.4% | 2% | 11% | 46.5% | -1% | 29% | 13.7% | 7% | 44% | 73.2% (active) |

Reference: PubChem BioAssay (NCI)
